According to ChEMBL document CHEMBL2218924, “A broad activity screen in support of a chemogenomic map for kinase signalling research and drug discovery” (Biochem J, 2013):

How the values were obtained:
[1] = biological target: T1, Ephrin type-B receptor 1 (Homo sapiens) (UniProt P54762); conditions: at 10 µM
T1 sequence (whole entry): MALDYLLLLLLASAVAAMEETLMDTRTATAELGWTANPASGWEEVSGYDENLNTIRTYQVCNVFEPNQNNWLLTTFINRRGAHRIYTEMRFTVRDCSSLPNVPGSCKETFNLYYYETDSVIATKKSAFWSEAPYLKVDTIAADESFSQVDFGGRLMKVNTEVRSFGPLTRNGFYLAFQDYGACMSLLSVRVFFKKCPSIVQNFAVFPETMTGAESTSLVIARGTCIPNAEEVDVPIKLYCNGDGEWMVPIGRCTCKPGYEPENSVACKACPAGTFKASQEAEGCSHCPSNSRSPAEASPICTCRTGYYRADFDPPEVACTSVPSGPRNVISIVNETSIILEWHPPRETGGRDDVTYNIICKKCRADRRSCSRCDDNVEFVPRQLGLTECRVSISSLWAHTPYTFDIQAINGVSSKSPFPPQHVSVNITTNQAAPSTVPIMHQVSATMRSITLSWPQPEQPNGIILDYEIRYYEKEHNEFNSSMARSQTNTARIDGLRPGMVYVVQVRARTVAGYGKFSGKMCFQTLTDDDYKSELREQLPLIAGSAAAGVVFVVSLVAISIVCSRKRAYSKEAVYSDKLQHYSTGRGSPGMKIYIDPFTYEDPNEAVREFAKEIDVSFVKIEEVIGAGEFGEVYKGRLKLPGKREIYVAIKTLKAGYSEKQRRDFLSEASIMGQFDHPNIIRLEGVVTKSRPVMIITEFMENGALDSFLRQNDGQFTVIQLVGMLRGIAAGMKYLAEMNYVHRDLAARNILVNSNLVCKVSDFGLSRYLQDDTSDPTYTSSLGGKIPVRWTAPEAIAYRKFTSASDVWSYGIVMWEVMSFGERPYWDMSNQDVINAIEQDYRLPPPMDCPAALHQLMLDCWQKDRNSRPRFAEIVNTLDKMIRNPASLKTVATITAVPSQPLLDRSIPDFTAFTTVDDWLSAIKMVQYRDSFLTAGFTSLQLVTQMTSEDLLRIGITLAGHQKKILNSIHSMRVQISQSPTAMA

[2] = biological target: T2, Ephrin type-B receptor 2 (Homo sapiens) (UniProt P29323); conditions: at 1 µM
T2 sequence (whole entry): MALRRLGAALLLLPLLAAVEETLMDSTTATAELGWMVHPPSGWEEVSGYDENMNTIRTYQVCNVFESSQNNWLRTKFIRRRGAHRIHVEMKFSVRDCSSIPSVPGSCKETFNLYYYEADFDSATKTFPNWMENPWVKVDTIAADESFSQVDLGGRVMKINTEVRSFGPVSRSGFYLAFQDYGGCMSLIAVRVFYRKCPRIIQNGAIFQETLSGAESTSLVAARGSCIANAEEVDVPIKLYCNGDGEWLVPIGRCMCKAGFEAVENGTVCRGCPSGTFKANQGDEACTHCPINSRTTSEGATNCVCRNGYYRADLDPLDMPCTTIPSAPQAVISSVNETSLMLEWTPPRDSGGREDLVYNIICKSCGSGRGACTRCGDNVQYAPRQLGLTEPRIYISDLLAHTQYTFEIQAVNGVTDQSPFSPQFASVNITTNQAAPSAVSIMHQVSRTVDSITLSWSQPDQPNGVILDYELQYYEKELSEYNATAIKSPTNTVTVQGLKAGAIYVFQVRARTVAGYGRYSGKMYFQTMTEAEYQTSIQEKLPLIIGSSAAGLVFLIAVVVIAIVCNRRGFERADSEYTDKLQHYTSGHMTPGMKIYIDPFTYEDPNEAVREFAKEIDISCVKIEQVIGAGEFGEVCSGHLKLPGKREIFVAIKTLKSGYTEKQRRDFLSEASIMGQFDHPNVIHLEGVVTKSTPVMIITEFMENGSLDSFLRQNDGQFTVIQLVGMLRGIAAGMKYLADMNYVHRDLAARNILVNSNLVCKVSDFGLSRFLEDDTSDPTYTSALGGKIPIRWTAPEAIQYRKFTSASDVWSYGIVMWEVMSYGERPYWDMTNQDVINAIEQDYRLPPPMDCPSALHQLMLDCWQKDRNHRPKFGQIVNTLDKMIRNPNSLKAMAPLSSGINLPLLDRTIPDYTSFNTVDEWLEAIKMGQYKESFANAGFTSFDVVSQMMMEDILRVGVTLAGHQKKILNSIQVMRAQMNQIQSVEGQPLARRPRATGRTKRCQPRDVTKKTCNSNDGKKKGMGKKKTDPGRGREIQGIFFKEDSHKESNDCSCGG

[3] = biological target: T2, Ephrin type-B receptor 2 (Homo sapiens); conditions: at 10 µM
[4] = biological target: T3, Ephrin type-B receptor 3 (Homo sapiens) (UniProt P54753); conditions: at 1 µM
T3 sequence (whole entry): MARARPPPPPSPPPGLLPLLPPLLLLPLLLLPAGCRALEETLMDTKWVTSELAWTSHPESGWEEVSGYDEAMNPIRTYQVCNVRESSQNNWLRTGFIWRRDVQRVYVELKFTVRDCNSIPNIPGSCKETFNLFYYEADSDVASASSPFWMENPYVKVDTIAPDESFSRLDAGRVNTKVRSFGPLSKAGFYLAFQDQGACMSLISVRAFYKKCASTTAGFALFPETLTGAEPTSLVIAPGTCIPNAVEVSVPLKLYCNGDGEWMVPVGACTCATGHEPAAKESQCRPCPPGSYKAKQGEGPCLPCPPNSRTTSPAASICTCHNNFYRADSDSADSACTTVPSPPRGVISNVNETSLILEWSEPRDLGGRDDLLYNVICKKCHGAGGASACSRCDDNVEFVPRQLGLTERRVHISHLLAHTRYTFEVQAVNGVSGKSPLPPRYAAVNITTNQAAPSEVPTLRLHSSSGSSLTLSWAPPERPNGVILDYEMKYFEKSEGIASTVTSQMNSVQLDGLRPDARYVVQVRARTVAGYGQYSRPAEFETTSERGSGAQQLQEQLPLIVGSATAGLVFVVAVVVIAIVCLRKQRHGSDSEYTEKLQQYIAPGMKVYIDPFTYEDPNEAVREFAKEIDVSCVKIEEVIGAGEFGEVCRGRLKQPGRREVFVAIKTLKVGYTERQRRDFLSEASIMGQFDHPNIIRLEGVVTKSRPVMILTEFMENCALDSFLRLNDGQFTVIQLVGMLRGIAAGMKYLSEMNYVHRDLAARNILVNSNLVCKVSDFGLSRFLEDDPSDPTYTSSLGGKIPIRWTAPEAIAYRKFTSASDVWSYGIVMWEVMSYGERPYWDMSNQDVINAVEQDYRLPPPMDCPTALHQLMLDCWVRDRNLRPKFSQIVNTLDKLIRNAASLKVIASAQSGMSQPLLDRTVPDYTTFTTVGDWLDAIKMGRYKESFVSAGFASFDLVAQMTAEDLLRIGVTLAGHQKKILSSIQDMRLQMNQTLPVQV

[5] = biological target: T3, Ephrin type-B receptor 3 (Homo sapiens); conditions: at 10 µM
[6] = biological target: T4, Ephrin type-B receptor 4 (Homo sapiens) (UniProt P54760); conditions: at 1 µM
T4 sequence (whole entry): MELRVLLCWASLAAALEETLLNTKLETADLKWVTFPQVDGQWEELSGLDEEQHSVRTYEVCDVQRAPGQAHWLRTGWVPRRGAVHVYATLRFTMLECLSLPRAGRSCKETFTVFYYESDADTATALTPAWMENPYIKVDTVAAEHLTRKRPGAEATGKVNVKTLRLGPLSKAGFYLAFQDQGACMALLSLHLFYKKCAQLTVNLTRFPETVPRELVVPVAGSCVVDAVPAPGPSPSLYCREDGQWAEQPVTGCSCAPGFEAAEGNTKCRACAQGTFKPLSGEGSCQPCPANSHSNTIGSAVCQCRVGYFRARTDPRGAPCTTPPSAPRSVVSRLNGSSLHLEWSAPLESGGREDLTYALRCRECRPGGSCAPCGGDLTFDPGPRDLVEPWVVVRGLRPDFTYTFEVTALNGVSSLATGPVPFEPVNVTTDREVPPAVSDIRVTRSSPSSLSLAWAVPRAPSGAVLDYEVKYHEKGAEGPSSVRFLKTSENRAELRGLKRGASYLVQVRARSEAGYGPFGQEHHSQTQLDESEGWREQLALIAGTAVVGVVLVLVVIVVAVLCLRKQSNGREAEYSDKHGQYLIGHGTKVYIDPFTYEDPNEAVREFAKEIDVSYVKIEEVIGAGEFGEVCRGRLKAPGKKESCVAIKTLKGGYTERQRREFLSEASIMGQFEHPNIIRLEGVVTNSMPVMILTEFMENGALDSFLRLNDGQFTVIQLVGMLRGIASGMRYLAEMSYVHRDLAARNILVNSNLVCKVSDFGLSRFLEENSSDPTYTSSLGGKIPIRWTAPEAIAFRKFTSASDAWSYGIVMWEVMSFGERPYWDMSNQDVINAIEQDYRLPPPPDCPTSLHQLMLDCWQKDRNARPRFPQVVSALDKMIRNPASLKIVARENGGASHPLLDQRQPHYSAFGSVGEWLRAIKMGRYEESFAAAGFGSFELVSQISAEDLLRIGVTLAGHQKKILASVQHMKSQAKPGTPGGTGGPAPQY

[7] = biological target: T4, Ephrin type-B receptor 4 (Homo sapiens); conditions: at 10 µM
[8] = biological target: Receptor tyrosine-protein kinase erbB-4 (Homo sapiens) (UniProt Q15303); conditions: at 1 µM
[9] = biological target: Receptor tyrosine-protein kinase erbB-4 (Homo sapiens) (UniProt Q15303); conditions: at 10 µM
[10] = biological target: Focal adhesion kinase 1 (Homo sapiens) (UniProt Q05397); conditions: at 1 µM
Chain of Focal adhesion kinase 1 (Homo sapiens) (Q05397 2-1052 limits assumed): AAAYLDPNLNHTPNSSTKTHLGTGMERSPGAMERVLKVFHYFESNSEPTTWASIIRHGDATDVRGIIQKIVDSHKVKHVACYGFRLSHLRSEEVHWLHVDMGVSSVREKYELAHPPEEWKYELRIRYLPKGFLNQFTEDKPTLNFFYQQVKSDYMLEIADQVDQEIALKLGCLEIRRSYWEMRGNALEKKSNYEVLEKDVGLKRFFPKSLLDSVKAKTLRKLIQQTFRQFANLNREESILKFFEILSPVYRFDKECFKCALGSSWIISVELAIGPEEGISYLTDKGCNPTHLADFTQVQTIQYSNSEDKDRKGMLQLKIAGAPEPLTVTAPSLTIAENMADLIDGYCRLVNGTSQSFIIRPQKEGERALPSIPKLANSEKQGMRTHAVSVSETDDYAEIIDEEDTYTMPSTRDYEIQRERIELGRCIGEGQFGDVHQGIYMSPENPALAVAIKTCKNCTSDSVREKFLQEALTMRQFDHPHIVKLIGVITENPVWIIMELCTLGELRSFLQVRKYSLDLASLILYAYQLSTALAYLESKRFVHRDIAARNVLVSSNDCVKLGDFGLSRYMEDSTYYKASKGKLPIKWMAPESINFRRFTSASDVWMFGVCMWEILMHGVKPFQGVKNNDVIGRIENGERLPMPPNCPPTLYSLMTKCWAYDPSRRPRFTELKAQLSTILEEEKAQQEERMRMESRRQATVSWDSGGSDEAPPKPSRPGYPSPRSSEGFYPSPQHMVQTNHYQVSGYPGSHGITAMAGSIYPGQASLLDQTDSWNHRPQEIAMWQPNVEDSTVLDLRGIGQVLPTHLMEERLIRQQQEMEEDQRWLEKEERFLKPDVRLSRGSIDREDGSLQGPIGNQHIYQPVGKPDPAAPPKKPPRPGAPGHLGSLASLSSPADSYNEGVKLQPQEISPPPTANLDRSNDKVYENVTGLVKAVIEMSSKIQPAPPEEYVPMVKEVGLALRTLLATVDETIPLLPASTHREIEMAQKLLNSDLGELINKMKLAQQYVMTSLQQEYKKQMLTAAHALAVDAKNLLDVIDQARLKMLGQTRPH

Chain of Receptor tyrosine-protein kinase erbB-4 (Homo sapiens) (Q15303 whole entry): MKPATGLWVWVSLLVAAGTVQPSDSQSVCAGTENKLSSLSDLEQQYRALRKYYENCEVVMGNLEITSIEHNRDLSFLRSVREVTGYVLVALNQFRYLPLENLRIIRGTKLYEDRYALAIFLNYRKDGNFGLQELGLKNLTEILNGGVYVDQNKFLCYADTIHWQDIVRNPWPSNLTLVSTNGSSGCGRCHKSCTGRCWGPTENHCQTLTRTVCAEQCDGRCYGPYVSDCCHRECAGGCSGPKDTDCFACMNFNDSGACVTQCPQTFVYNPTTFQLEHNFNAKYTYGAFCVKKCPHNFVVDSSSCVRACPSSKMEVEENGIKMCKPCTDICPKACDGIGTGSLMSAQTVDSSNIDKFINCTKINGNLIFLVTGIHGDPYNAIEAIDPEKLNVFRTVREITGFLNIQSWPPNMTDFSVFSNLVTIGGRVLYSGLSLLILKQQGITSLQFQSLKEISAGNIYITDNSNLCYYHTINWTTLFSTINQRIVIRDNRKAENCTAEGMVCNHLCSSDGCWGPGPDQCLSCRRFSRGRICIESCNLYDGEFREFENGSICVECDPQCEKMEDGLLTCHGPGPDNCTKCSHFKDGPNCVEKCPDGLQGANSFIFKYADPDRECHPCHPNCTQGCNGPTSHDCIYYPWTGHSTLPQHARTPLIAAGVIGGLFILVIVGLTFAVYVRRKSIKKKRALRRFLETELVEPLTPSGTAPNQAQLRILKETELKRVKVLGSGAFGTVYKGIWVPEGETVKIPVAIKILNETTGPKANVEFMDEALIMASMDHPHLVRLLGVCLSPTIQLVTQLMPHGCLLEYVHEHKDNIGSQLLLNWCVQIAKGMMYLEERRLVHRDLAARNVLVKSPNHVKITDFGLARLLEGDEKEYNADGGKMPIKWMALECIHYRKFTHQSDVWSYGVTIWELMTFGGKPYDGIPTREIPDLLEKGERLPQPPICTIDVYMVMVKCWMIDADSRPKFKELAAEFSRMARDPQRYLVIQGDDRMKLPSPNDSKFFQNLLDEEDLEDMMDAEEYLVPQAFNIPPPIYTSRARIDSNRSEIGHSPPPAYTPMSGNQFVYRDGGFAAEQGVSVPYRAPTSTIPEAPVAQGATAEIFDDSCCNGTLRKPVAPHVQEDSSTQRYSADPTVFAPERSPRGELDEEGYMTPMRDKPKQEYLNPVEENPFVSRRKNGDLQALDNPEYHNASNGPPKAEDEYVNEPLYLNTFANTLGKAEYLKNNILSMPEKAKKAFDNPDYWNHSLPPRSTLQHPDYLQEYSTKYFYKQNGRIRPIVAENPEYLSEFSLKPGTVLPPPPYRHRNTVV

SMILES: O=C(Nc1cccc(Nc2nccc(Nc3cccc(C(F)(F)F)c3)n2)c1)C1CC1
- residual activity [1]: 7%
- residual activity [2]: 93%
- residual activity [3]: 26%
- residual activity [4]: 106% (inactive)
- residual activity [5]: 113%
- residual activity [6]: 109%
- residual activity [7]: 10%
- residual activity [8]: 98%
- residual activity [9]: 96%
- residual activity [10]: 51%
